# Experimental data from PubChem BioAssay (Tox21).
# Several values for one entry are separate records, joined by “and”; a condition that tells them apart may be missing. Equal values may be shown once. Inconclusive results are not listed. Entries that show only a call come without a potency. The source holds several records for some structures; these can differ, active in one and inactive in another. Activity calls are given as the source filed them. Unless noted, calls come from the whole dose curve; as a rule, active = well fitted curve in the direction sought with a large enough effect in the repeat runs; inconclusive = weak or mixed curves; inactive = no such curve, though single readings can be large; an effect the other way counts as inactive or inconclusive. Starred links: 1 amine or outer side, 2 acyl side, 3 side chain; linkers in the order of their positions; H or OH if unused. Positions of bridges follow the written chain, without caps; N, C: chain ends. Non-standard residues stand in square brackets, D forms with d. Residues, ends and D or L forms follow the SMILES beside them. Chains are numbered I, II in the order given. Actinocin(9to1) = Cc1c2oc3c(C)ccc(C(=O)[*:1])c3nc-2c(C(=O)[*:2])c(N)c1=O; NMeV = CN[C@H](C(=O)O)C(C)C; Sar = CNCC(=O)O
# Key:
# [1] = qHTS assay to identify small molecule antagonists of the estrogen receptor alpha (ER-alpha) signaling pathway using the BG1 cell line in the presence of 0.1 nM 17-beta-estradiol - cell viability counter screen (AID 1259241); conditions: VM7Luc4E2 (BG1) viability, CellTiter-Fluor protease, 22 h, 0.1 nM estradiol agonist added; series mostly up to 92.4 µM; note: nearly all actives have a fitted effect of over 40% in size; note: potency is the fitted concentration of half-maximal effect
# Procedure, shortened: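 The cell line endogenously expresses full-length ER-alpha and carries four EREs driving luciferase. Cells are cultured 5 days hormone-free, treated 22 hr with compounds and 0.1 nM estradiol, then viability is read by fluorescence.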
# [2] = qHTS assay to identify small molecule antagonists of the androgen receptor (AR) signaling pathway using the MDA cell line in the presence of 0.5 nM R1881 - cell viability counter screen (AID 1259242); conditions: MDA-kb2 viability, CellTiter-Fluor protease fluorescence, 16 h; series mostly up to 92.4 µM; note: nearly all actives have a fitted effect of over 45% in size; note: potency is the fitted concentration of half-maximal effect
# Procedure, shortened: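 Counter screen for cytotoxicity run in the same wells as the AR antagonist reporter screen: MDA-kb2 cells were treated 16 hr with test compounds and 0.5 nM R1881, then live-cell protease activity was measured by fluorescence.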
# [3] = qHTS assay to identify small molecule HDAC inhibitors - cell viability counter screen (AID 1259365); conditions: HCT-116 viability, CellTiter-Glo ATP luminescence, 2 h; series mostly up to 92.4 µM; note: nearly all actives have a fitted effect of over 50% in size; note: potency is the fitted concentration of half-maximal effect
# Procedure, shortened: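 Viability readout: CellTiter-Glo luminescence. Wild-type HCT-116 cells, 2hr compound treatment following overnight attachment at 37 C.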
# [4] = qHTS assay to identify small molecule agonists of the sonic hedgehog signaling (Shh) pathway - cell viability counter screen (AID 1259366); conditions: NIH/3T3 Gli1-Luc viability, CellTiter-Fluor, 24 h; series mostly up to 92.4 µM; note: nearly all actives have a fitted effect of over 50% in size; note: potency is the fitted concentration of half-maximal effect
# Procedure, shortened: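 Viability measured fluorometrically (CellTiter-Fluor, 1hr, 37C) in 3T3 Gli1-Luc reporter cells after 23hr compound exposure within a 24hr incubation at 37C/5% CO2.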
# [5] = qHTS assay to identify small molecule antagonists of the sonic hedgehog signaling (Shh) pathway - cell viability counter screen (AID 1259367); conditions: NIH/3T3 Gli1-Luc viability, CellTiter-Fluor, 24 h; series mostly up to 92.4 µM; note: nearly all actives have a fitted effect of over 55% in size; note: potency is the fitted concentration of half-maximal effect
# Procedure, shortened: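 NIH/3T3-derived Gli1-Luc reporter cells, 2,000/well, plated 4 hr before compound addition, then stimulated with conditioned medium for 24 hr at 37C. Viability measured in the same wells by CellTiter-Fluor fluorescence, reagent added at 23 hr for 1 hr.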
# [6] = qHTS assay to identify small molecule agonists of the sonic hedgehog signaling (Shh) pathway (AID 1259368; calls by dose curve;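 note: NIH/3T3-derived 3T3Gli1-Luc cells carrying a stable Gli1-driven firefly luciferase reporter; nearly all actives have a fitted effect of over 15% in size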); conditions: NIH/3T3 Gli1-Luc reporter, luciferase, 24 h; series mostly up to 92.4 µM
# Procedure, shortened: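 3T3Gli1-Luc (NIH/3T3 clone, stable Gli1-Luc); 4 hr pre-incubation, then cpd in DMSO 24 hr, 37 C/5% CO2; luciferase reagent 30 min RT; luminescence.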
# [7] = qHTS assay to identify small molecule HDAC inhibitors (AID 1259364); conditions: HCT-116 HDAC-Glo I/II luminescence, 2 h; series mostly up to 92.4 µM; note: nearly all actives have a fitted effect of over 45% in size; note: potency is the fitted concentration of half-maximal effect
# Procedure, shortened: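 Luminescence from a cell-permeant luminogenic class I/II HDAC substrate reports endogenous deacetylase activity in intact HCT-116 cells treated with compounds for 2 h.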
# [8] = molecular target: Androgen receptor (Homo sapiens) (UniProt P10275); assay: qHTS assay to identify small molecule antagonists of the androgen receptor (AR) signaling pathway using the MDA cell line in the presence of 0.5 nM R1881 (AID 1259243); conditions: MDA-kb2 MMTV-luciferase, R1881 0.5 nM, 16 h; series mostly up to 92.4 µM; note: nearly all actives have a fitted effect of over 50% in size; note: potency is the fitted concentration of half-maximal effect
# Procedure, shortened: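 Luciferase luminescence is the read-out: compounds are tested for suppressing 0.5 nM R1881-driven MMTV reporter activity in MDA-kb2 cells after 16 hr at 37C.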
# [9] = molecular target: Estrogen receptor (Homo sapiens) (UniProt P03372); assay: qHTS assay to identify small molecule antagonists of the estrogen receptor alpha (ER-alpha) signaling pathway using the BG1 cell line in the presence of 0.1 nM 17-beta-estradiol (AID 1259244); conditions: VM7Luc4E2 (BG1) ERE-luciferase, antagonist mode, 0.1 nM E2, 22 h; series mostly up to 92.4 µM; note: nearly all actives have a fitted effect of over 50% in size; note: potency is the fitted concentration of half-maximal effect
# Procedure, shortened: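 Cells: VM7Luc4E2, endogenous ER-alpha, 4x ERE-luc stable. Pre-culture 5 d, phenol red-free, charcoal-stripped FBS. Plated 24 h, compound + E2 0.1 nM final, 22 h 37C/5% CO2. Readout ONE-Glo luminescence.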
# [10] = qHTS assay to identify small molecule phospholipidosis (PLD) inducers (AID 1259344; active = well fitted curve in the direction sought with a large enough effect; an effect the other way counts as inactive or inconclusive); conditions: HepG2 phospholipidosis, LipidTOX Red imaging, 24 h; series mostly up to 38.3 µM
# Procedure, shortened: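 HepG2 cells, 900/well, treated with compound plus LipidTOX Red for 24 h at 37 C; amiodarone positive and DMSO negative controls. Fixed with paraformaldehyde/Hoechst, then high-content imaging scored LipidTOX pit count and integrated intensity per well and per cell.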
# Estrogen receptor (Homo sapiens), sequence (P03372 whole entry, looked up): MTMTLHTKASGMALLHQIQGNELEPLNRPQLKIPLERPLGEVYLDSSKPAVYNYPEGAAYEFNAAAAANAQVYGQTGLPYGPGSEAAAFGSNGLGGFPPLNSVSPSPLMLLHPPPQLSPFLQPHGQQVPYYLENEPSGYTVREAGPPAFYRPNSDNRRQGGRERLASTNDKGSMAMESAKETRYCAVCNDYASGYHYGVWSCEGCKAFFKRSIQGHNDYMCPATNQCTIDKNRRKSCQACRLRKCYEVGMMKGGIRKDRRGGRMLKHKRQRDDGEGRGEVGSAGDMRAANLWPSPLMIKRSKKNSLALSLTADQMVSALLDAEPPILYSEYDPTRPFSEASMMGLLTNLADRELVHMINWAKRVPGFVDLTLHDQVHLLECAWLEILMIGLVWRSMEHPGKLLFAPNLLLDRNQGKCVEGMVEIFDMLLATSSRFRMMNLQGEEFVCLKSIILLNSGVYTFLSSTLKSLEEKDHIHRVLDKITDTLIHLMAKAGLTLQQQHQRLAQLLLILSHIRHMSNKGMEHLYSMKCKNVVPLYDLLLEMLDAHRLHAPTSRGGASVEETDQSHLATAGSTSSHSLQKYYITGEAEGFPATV
# Androgen receptor (Homo sapiens), sequence (P10275 whole entry, looked up): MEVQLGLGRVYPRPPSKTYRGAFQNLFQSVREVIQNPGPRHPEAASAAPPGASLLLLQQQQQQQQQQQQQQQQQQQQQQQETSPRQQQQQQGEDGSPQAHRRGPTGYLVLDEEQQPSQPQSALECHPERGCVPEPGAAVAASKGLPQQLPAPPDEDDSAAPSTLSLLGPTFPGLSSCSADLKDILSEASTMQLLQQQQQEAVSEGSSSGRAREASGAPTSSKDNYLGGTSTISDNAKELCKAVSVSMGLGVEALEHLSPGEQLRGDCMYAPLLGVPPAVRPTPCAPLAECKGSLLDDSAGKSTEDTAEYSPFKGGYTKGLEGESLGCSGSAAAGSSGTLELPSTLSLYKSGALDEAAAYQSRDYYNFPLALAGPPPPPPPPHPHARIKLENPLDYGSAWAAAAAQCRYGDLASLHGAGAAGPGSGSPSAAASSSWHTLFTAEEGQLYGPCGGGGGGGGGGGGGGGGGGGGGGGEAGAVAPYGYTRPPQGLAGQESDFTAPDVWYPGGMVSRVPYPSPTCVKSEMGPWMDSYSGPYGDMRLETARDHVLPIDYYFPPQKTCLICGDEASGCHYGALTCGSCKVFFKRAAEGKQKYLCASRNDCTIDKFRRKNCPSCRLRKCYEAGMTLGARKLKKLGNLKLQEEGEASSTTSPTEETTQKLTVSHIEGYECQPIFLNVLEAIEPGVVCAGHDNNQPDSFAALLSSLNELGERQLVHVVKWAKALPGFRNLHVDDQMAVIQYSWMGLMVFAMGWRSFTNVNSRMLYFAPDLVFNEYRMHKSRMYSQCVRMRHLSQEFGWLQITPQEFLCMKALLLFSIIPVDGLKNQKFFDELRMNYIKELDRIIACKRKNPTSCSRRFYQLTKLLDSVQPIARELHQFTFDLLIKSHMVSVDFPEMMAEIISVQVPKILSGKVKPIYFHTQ
Compound,Potency [1],Potency [2],Potency [3],Potency [4],Potency [5],Potency [6],Potency [7],Potency [8],Potency [9],Potency [10]
COC(c1ccccc1)(c1ccccc1)[C@H](Oc1nc(C)cc(C)n1)C(=O)O,inactive,inactive,inactive,inactive,inactive,inactive,,,,
C/C=C/c1ccc(OCC)c(O)c1,inactive,inactive,inactive,,inactive,inactive,,,,
O=C(O[C@@H]1Cc2c(O)cc(O)cc2O[C@@H]1c1cc(O)c(O)c(O)c1)c1cc(O)c(O)c(O)c1,,,inactive,27.4 µM (active) and 26.3 µM (active),23.4 µM (active),inactive,,,,
O=C(Nc1ccccc1SSc1ccccc1NC(=O)c1ccccc1)c1ccccc1,inactive,inactive,inactive,,13.8 µM (active) and 12.2 µM (active),inactive,27.4 µM (active) and 19.3 µM (active),,,
CC(C)(C)NCC(O)c1cc(O)cc(O)c1 (stereo unspecified),inactive,inactive,inactive,,inactive,inactive,,,,
O=C(O)c1cn(-c2ccc(F)cc2)c2cc(N3CCNCC3)c(F)cc2c1=O,inactive,inactive,inactive,,inactive,inactive,,,,
CC[C@]1(O)C[C@@H]2CN(CCc3c([nH]c4ccccc34)[C@@](C(=O)OC)(c3cc4c(cc3OC)N(C)[C@H]3[C@@](O)(C(=O)OC)[C@H](OC(C)=O)[C@]5(CC)C=CCN6CC[C@]43[C@@H]65)C2)C1,1.88 µM (active),inactive,inactive,,0.0298 µM (active),inactive,,,,
O=S(=O)(O)c1ccc2nc(-c3ccccc3)[nH]c2c1,inactive,inactive,23.2 µM (active),,inactive,inactive,732 nM (active) and 668 nM (active),,,
O=C(O)CCc1ccccc1,inactive,inactive,inactive,,inactive,inactive,inactive,,,
Clc1ccc2c(c1)C(N1CCNCC1)=Nc1ccccc1O2,inactive,,inactive,24.3 µM (active) and 13.3 µM (active),inactive,inactive,inactive,,,
CCCCCCCCCCCCc1ccccc1O,inactive,,inactive,60.3 µM (active) and 61.1 µM (active),60.3 µM (active) and 61.1 µM (active),inactive,inactive,30.2 µM (active) and 24.3 µM (active),inactive and 61.1 µM (active),
CC[C@H]1CN2CCc3cc(OC)c(OC)cc3[C@@H]2C[C@@H]1C[C@H]1NCCc2cc(OC)c(OC)cc21,,,inactive,274 nM (active),487 nM (active) and 2.37 µM (active),inactive,,,,inactive
Cc1cc(C2(c3cc(C)c(O)cc3C)OS(=O)(=O)c3ccccc32)c(C)cc1O,21.7 µM (active) and 15.4 µM (active),24.3 µM (active) and 15.4 µM (active),inactive,,27.3 µM (active) and 13.7 µM (active),inactive,inactive,,,
Oc1c(Cl)cc(Cl)c(Cl)c1Cc1c(O)c(Cl)cc(Cl)c1Cl,,8.41 µM (active),inactive,30.5 µM (active) and inactive,inactive,inactive,inactive,3.43 µM (active) and 6.11 µM (active) and 6.68 µM (active),,inactive
NC12CC3CC(CC(C3)C1)C2,inactive,inactive,inactive,,inactive,inactive,inactive,,,
O=Nc1ccc(Nc2ccccc2)cc1,inactive,,,24.5 µM (active) and 24.3 µM (active),27.4 µM (active) and 54.5 µM (active),inactive,,48.8 µM (active) and 54.5 µM (active),,
"Cc1c2oc3c(C)ccc(C(=O)N[C@@H]4C(=O)N[C@H](C(C)C)C(=O)N5CCC[C@H]5C(=O)N(C)CC(=O)N(C)[C@@H](C(C)C)C(=O)O[C@@H]4C)c3nc-2c(C(=O)N[C@@H]2C(=O)N[C@H](C(C)C)C(=O)N3CCC[C@H]3C(=O)N(C)CC(=O)N(C)[C@@H](C(C)C)C(=O)O[C@@H]2C)c(N)c1=O (I: T[dV]P[Sar][NMeV] / II: T[dV]P[Sar][NMeV]; ester I:1-I:C, II:1-II:C; linker I:N-II:N via Actinocin(9to1))",26.6 µM (active),,inactive,42.1 nM (active) and 168 nM (active),42.1 nM (active) and 119 nM (active),inactive,inactive,26.6 nM (active) and 9.4 nM (active),23.7 nM (active) and 53.1 nM (active),inactive
CCC(=O)/C=C/C1C(C)=CCCC1(C)C (stereo unspecified),inactive,inactive,inactive,,inactive,inactive,inactive,,,
CCC(CO)(CO)COCC(CC)(CO)CO,inactive,inactive,inactive,inactive,inactive,inactive,,,,
CCN(CC)CCOc1ccc(/C(=C(\Cl)c2ccccc2)c2ccccc2)cc1,inactive,,inactive,,inactive,inactive,,,,
CC1=C(C=O)C(C)(C)CC=C1,inactive,inactive,inactive,,inactive,inactive,inactive,,,
O=C1CC2(CCCC2)CC(=O)N1CCCCN1CCN(c2ncccn2)CC1,inactive,inactive,inactive,inactive,inactive,inactive,,,,
NC(N)=NC(=O)Cc1c(Cl)cccc1Cl,inactive,inactive,inactive,,inactive,inactive,inactive,,,
O=C(O)c1cccc(C(=O)O)c1,inactive,inactive,inactive,inactive,inactive,inactive,,,,
Nc1ccc(O)cc1,,50.4 µM (active) and inactive,inactive,17900 nM (active),31.8 µM (active) and inactive,inactive,inactive,25.3 µM (active) and inactive,,inactive
Oc1ccc(Cl)cc1Cc1cc(Cl)ccc1O,inactive,,inactive,62.3 µM (active) and inactive,55.5 µM (active) and 43.3 µM (active) and inactive,inactive,inactive,13.9 µM (active) and 27.3 µM (active) and 23.7 µM (active),44.1 µM (active) and 68.6 µM (active),inactive
CCn1c2ccccc2c2cc(N)ccc21,inactive,inactive,inactive,inactive,inactive,inactive,,,,
CC(C)CCCCCCc1ccc(O)cc1,,6.98 µM (active) and inactive,,,55.4 µM (active) and inactive,inactive,inactive,,5.54 µM (active) and inactive,inactive
c1ccc2c(c1)-c1cccc3c1c-2cc1ccccc13,inactive,inactive,inactive,inactive,inactive,inactive,,,,
